Compound activity from PubChem BioAssay.
NALP3 yeast inh: NALP3 inflammasome inhibitors in reconstituted yeast, primary screen, luminescence, uHTS | Yeast reconstituted NLRP3/ASC/caspase-1, beta-gal luminescence, 24 h | inhibition, % at 10 µM | 0.39% of 330,000 active;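 active = inhibition of 50% or more; inactive = inhibition below 50%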;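 note: plate controls were induced DMSO wells for no effect and uninduced yeast grown without galactose for full effect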
tim23-1 inh: growth inhibitors of tim23-1 mutant yeast, primary screen, luminescence, uHTS; S. cerevisiae tim23-1 growth, BacTiter-Glo luminescence, 24 h; inhibition, % at 20 µM; 1.3% of 330,000 active;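 active = growth inhibition of the mutant yeast at or above 50%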;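 note: temperature-sensitive mutant grown at 25 °C; plate controls were DMSO-treated mutant yeast for no effect and medium wells lacking yeast for full effect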
TIM10 inh: growth inhibitors of isogenic TIM10 control yeast, primary screen, counter-screen for tim10-1 yeast inhibitor project, luminescence, uHTS | S. cerevisiae TIM10 strain growth, BacTiter-Glo luminescence, 24 h | inhibition, % at 10 µM | 1.4% of 330,000 active | AID 463195, 2010;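 active = inhibition of 40% or more at the single tested concentration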;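 note: wild-type TIM10 isogenic control strain grown at permissive 25 °C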
tim10-1 inh: growth inhibitors of tim10-1 mutant yeast, primary screen, luminescence, uHTS; S. cerevisiae tim10-1 ts strain growth, BacTiter-Glo, 24 h; inhibition, % at 20 µM; 2.2% of 330,000 active; AID 463190, 2010;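 active = inhibition of at least 40%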;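 note: mutant grown at 25 °C; 0% = DMSO wells with yeast and 100% = wells holding no yeast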
NALP1 inh: NALP1 inflammasome inhibitors in reconstituted yeast, colorimetric, S. cerevisiae, triplicate retest | AID 2071, 2009 | inhibition, % at 10 µM | 0.61% of 280,000 active | S. cerevisiae NALP1/ASC/caspase-1 growth, X-gal OD620, 72 h; in the data active = inhibition mostly above about 24%, no sharp cut-off; inactive = mostly below about 32%
TIM10 conf: growth inhibitors of wild-type TIM10 yeast, confirmation, counter-screen for tim10-1 synthetic lethality project, single concentration, luminescence, S. cerevisiae. shares compounds with TIM10 inh. S. cerevisiae tim10 strain growth, BacTiter-Glo luminescence, 24 h. inhibition, % at 10 µM. 63% of 4,600 active. AID 463215, 2010;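 active = inhibition of yeast growth at or above a set limit in either of two replicates at 10 µM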;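 note: this counterscreen used the strain with wild-type TIM10; 0% = yeast with DMSO and 100% = medium wells lacking yeast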
* marks the source's active call; other numbers are inactive results; / = no result given. Shown are actives, neighbours in structure and some others; about 4% of the full set was active somewhere.

SMILES	NALP3 yeast inh	tim23-1 inh	TIM10 inh	tim10-1 inh	NALP1 inh	TIM10 conf
CCOc1ccc(NC(=O)c2cccc(-n3cccc3)c2)cc1S(=O)(=O)N1CCOCC1	17	1	-24	12	/	/
COc1ccc(N2CCC(CNC(=S)Nc3c(C)cc(C)cc3C)C2)cc1 (stereo not drawn)	12	49	40*	0	/	56*
S=c1[nH]nc(-c2n[nH]c3c2CCC3)n1/N=C/C=C/c1ccccc1	34	9	17	17	/	/
Cc1occc(=O)c1OCc1ccccc1	-8	-6	94*	-11	28	0
CSc1nnc(-c2ccccc2)o1	-8	11	-7	-26	2	/
Fc1ccc(NC(=S)NN=C2CCCCCC2)cc1	35	31	45*	34	6	21
COc1ccc(NC(=O)Nc2ccc3c(c2)CC(=O)N([C@H](C)CO)C[C@H](C)[C@H](CN(C)Cc2ccc(C(=O)O)cc2)O3)cc1	6	6	2	-5	/	/
Cc1ccsc1/C=N/NC(=S)NCc1ccccc1	35	28	54*	35	14	44*
O=C(Oc1ccc2ccc(=O)oc2c1)c1ccccc1	15	4	2	2	18	/
Cc1ccc2nc(N(CCCN(C)C)C(=O)c3ccc(S(=O)(=O)N4CCc5ccccc5C4)cc3)sc2c1	24	36	45*	38	8	29
O=C(/C=C/c1cccc([N+](=O)[O-])c1)NCCSCc1c(Cl)cccc1Cl	33	22	11	27	27	/
CCOC(=O)C1CCN(C(=O)c2sc3ncnc(N4CCC(C)CC4)c3c2C)CC1	21	28	41*	35	-39	16
CCOC(=O)C(C#N)=C1CCN(Cc2ccccc2)CC1	8	15	-4	17	-23	/
O=C(Nc1cccc(F)c1)c1cc(S(=O)(=O)NCCC2=CCCCC2)ccc1F	19	39	42*	34	30	-31
COc1ccc(OC)c(CNn2c(-c3ccccc3F)nc3ccccc3c2=O)c1	2	36	33	35	-4	/
COc1cc(/C=C(\C#N)C(=O)NC2CCCCC2)ccc1OCc1ccc(C(=O)O)cc1	12	30	22	35	2	/
CC(C)(O)c1[nH]c2cc(C(F)(F)F)ccc2c1C(C)(C)O	20	8	67*	-6	12	4
CCC(C)N(C(=O)c1csnn1)C(C(=O)NCc1ccc(F)cc1)c1ccccc1F (stereo not drawn)	26	15	-15	9	21	/
CCN(Cc1ccccc1)c1ccc(/C=N/NC(=S)NC(C)C)cc1	19	29	43*	36	/	45*
O=[N+]([O-])c1cc(S(=O)(=O)O)cc([N+](=O)[O-])c1NN(c1ccccc1)c1ccccc1	13	11	4	18	8	/
COc1cccc(NC(=O)CSc2nnnn2C2CCCC2)c1	7	11	13	-12	10	/
CCn1c(C)cc(/C=C2/SC(=S)NC2=O)c1C	8	47	44*	35	16	-7
N#CC1(NC(=O)CSc2nnc3n2CCCCC3)CCCCC1	13	-5	81*	-3	/	7
COc1cccc(OC)c1C(=O)NC(=O)Oc1c(F)cccc1F	-2	4	0	-9	17	/
O=C(NCCc1ccccc1)c1ccc([N+](=O)[O-])cc1	24	-4	7	3	6	/
SMILES	NALP3 yeast inh	tim23-1 inh	TIM10 inh	tim10-1 inh	NALP1 inh	TIM10 conf
CC1=C(C(N)=O)C(c2cccs2)n2ncnc2N1 (stereo not drawn)	-5	14	-14	7	/	/
CCCOc1cccc(C(=O)NCCNC(=O)c2ccc(C)nc2)c1	0	9	-21	-5	-3	/
CCC1CCCCN1C(=O)c1ccc(OC)c(OC2CCN(C(C)C)CC2)c1 (stereo not drawn)	2	6	-4	-12	-7	/
Oc1cc2ccccc2nc1-c1ccccc1Cl	17	34	9	-5	2	/
Cc1nc(Nc2c(Cl)cccc2Cl)sc1C(=O)Nc1ccccc1	1	35	44*	36	27	31
Cc1c(Cl)cccc1NC(=S)NCCC(c1ccccc1)c1ccccc1	15	4	50*	37	16	20
C/C(CC1CC(COCC(C)C)OC1=O)=N\NC(N)=S (stereo not drawn)	2	-9	96*	13	34	2
O=C(N/N=C/c1ccc(Br)o1)c1ccc2c(c1)OCCO2	35	37	56*	5	26	63*
CC(C)(C)c1cc(NC(=O)Nc2ccc(Cl)cc2Cl)no1	13	27	42*	34	/	43*
COc1ccc(S(=O)(=O)n2nc(OC(=O)c3ccccc3)cc2N)cc1	5	47	49*	37	16	29
CCN(C[C@H]1N[C@@](C)(C(=O)OC)[C@H]2C(=O)N(Cc3ccccc3)C(=O)[C@@H]12)S(=O)(=O)c1ccc(C(C)(C)C)cc1	8	18	90*	21	/	11
CCOc1cc(/C=N/NC(=O)COc2ccccc2C)ccc1OC(=O)c1cccs1	-3	32	41*	23	23	26
Cc1cc(C)c(-n2c(C)cc(/C=C3/NC(=O)NC3=O)c2C)c(C)c1	8	23	52*	38	8	-13
CN(C)C1=NCCN1CCCCc1ccccc1	7	-8	-10	-13	/	/
CC[C@H](C)[C@H](NC(=O)c1ccc(Cl)cc1)C(=O)OCC(=O)c1c(N)n(C)c(=O)n(C)c1=O	20	19	2	9	/	/
CCOc1ccc(OCCSc2ccc(S(=O)(=O)N3CCN(C)CC3)cn2)cc1	43	50	46*	38	/	52*
O=C(/C=C/c1cccs1)Nc1nccs1	30	1	2	0	6	/
CCN(CC)c1nc2c(c(=O)[nH]c(=O)n2C)n1CCCc1ccccc1	13	18	3	14	0	/
CCCN=C(C)c1c(-c2ccccc2)[nH]n(-c2nc3ccccc3s2)c1=O	13	26	45*	27	21	40*
O=C(COc1ccc(Br)cc1Cl)N1CCN(c2ccccn2)CC1	33	46	9	37	8	/
OC(CN1C2=NCCCN2c2ccccc21)c1ccc2c(c1)OCO2 (stereo not drawn)	7	4	-8	-1	-2	/
CC1(C)Cc2c(C#N)c(N3CCN(C(=O)c4ccco4)CC3)nc(Cc3ccccc3)c2CO1	16	18	42*	28	-2	5
COC(=O)[C@@H](NC(=O)NCCC1=CCCCC1)C(C)C	5	6	49*	10	-5	-16
